Measured values reported in PubChem BioAssay AID1347043 (National Center for Advancing Translational Sciences (NCATS), 2019).
Hit rate of the full screen: of about 76,000 compounds, about 1,900 (2.5%) were called active. A call without a number means that no potency is given here. Inconclusive results (about 5%) are left out. The call rests on the fitted dose curve; in most records, active means well fitted inhibition curve with a large enough effect; inconclusive means small, poorly fitted or top-dose-only effect; inactive means flat fitted curve, though single readings scatter. The full list was thinned out, with actives kept by preference.

Biological target: Luciferin 4-monooxygenase (Photinus pyralis) (UniProt P08659)
Test: Firefly luciferase inhibition profiling of diverse chemical library using quantitative high-throughput screening; further: nearly all actives have a fitted effect of over 65% in size
Conditions: purified P. pyralis luciferase, luminescence, biochemical; series mostly up to 115 µM
Summary of the method: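 Inhibitors were tested against purified firefly luciferase in a biochemical, low-substrate format (both substrates at 10uM) and luminescence measured with a CCD imager.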
Potency means the concentration at half of the fitted maximal effect.

Sequence of Luciferin 4-monooxygenase (Photinus pyralis) (P08659 whole entry, looked up): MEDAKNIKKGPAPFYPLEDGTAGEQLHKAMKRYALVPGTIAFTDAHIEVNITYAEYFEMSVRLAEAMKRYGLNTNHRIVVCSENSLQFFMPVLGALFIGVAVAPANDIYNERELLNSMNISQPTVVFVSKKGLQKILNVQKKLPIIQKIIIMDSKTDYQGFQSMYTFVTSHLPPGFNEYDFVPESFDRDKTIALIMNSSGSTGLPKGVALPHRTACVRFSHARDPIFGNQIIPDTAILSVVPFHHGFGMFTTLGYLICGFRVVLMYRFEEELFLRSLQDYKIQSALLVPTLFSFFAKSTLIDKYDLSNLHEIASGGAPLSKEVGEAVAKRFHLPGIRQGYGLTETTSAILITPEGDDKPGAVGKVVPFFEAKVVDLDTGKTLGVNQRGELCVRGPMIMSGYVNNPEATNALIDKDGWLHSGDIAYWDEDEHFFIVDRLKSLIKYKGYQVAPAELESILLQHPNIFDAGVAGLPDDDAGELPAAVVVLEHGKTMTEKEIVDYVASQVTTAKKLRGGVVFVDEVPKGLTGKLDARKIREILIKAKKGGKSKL

Compound	Potency
CCCCNC(=O)C1CCN(C(=O)c2nnn3c2COC(c2ccc(C)cc2)C3)CC1 (configuration not stated)	28.2 µM (active)
Oc1ccc(-c2ccc(-c3nc(CCc4ccccc4)no3)cn2)cc1	inactive
CCCNC(=O)CCC1CCN(C(=O)c2ccc(C)cc2)CC1	31.6 µM (active)
COc1ccccc1Nc1cnc2ccc(-c3ccc(OC)c(OC)c3)nn12	inactive
CCn1cnnc1CC1CCN(C(=O)c2cc(-c3ccc(F)cc3)nc3ccccc23)CC1	14.1 µM (active)
COc1ccc(-c2cc(N3CCC(NC(=O)c4ccc(N(C)C)cc4)C3)n[nH]2)cc1 (configuration not stated)	inactive
CN(C)C[C@@H]1CN(C)C[C@H]1NC(=O)c1cc2ccccc2[nH]1	39.8 µM (active)
O=C(Nc1cccc(F)c1)N1CCCC(CN2CCOCC2)CC1 (configuration not stated)	inactive
CC(C)CCN1CCC2(CC1)C(=O)NCN2Cc1ccc(Cl)cc1	inactive
Cn1cc(CC(=O)N2CCCc3ncc(C(N)=O)cc32)c2ccccc21	inactive
Cc1noc(-c2cccc(OC3CN(C(=O)c4ccco4)C3)c2)n1	inactive
OCc1cccc(-c2cc3c(cn2)CN(Cc2ccccc2)CCN3)c1	14.1 µM (active)
O=C(NC1CCCN(c2cc(-c3ccc(F)cc3)[nH]n2)C1)c1ccc(Br)cc1 (configuration not stated)	inactive
CCCCCCOC(=O)C1=CN(C)S(=O)(=O)N=C1C	inactive
Cc1ccc([S+](=O)([O-])N2CCn3c(nn(-c4ccncc4)c3=O)C2)cc1	inactive
CC(C)NC(=O)C1COC2(CCN(C(=O)c3ccccc3Cl)CC2)N1C(=O)c1ccccc1 (configuration not stated)	inactive
O=[N+]([O-])c1ccccc1CN1C[C@H](O)C[C@H]1c1nc(-c2ccc(F)cc2)no1	50.1 µM (active)
O=C(C[C@@H]1CCNC[C@@H]1Cc1cc(CSc2ccccc2)on1)NCc1ccc2c(c1)OCO2	inactive
COc1ccc(C2Cn3nnc(C(=O)N4CCC(C(=O)NCC5CCCCC5)CC4)c3CO2)cc1 (configuration not stated)	inactive
O=C(NCc1ccccc1)C1CCN(C(=O)c2ncn3c2COC(c2ccccc2)C3)CC1 (configuration not stated)	3.16 µM (active)
CCCNC(=O)N(C1CCOCC1)C1CCN(C(=O)c2ccncc2)CC1	inactive

Compound	Potency
Cc1ccsc1C(=O)NCC1Cn2cccc2C(=O)N1Cc1ccccc1 (configuration not stated)	inactive
O=C(NC1CCCN(c2cc(-c3ccccc3)[nH]n2)C1)c1cccc(Cl)c1 (configuration not stated)	inactive
Fc1ccccc1CN1CCNc2cc(Nc3cccnc3)ncc2C1	50.1 µM (active)
COc1ccc(CN2CCOc3nc(-c4cc(F)cc(OC)c4)ncc3C2=O)cc1	28.2 µM (active)
COc1ccc(NC(=O)Cn2c(C)ccc(NS(=O)(=O)c3ccccc3)c2=O)cc1	inactive
c1ccc(CN2CCNc3cc(NCc4cccnc4)ncc3C2)cc1	inactive
O=C(c1ccc2c(c1)[nH]c(=O)n2C1CCC(O)CC1)N1CCc2ccccc2C1 (configuration not stated)	inactive
OC1(CN2CCCCC2)CCN(c2nc3ccccc3s2)C1 (configuration not stated)	10 µM (active)
CCOc1cccc(CNC(=O)c2cc3n(n2)CC(c2ccc(Cl)cc2)OC3)c1 (configuration not stated)	inactive
COc1ccc(C2Cn3nnc(C(=O)N4CCN(C(=O)c5ccc(C)cc5C)CC4)c3CO2)cc1 (configuration not stated)	inactive
CCc1cccc(C)c1NC(=O)Cn1ccn2nc(-c3ccc(F)cc3)c(CO)c2c1=O	inactive
Cc1nc(-c2ccccc2)n(CC(=O)NCc2ccc(F)cc2)c(=O)c1CCO	inactive
O=C(c1ccoc1)N1CCN(C(=O)c2nnn3c2COC(c2ccc(Cl)cc2)C3)CC1 (configuration not stated)	inactive
COc1ccccc1-c1cn(C)c(=O)n2cc(COc3ccc(C(=O)O)cc3)nc12	inactive
O=C(NC1CCCN(c2cc(-c3ccc(Cl)cc3)[nH]n2)C1)c1ccccc1F (configuration not stated)	inactive
Cc1ocnc1C(=O)N1CCc2nc(N)nc(N3CC[C@H](O)C3)c2CC1	inactive
CC(C)CCN1CCC2(CC1)CC(=O)c1ccc(Cl)cc1O2	44.7 µM (active)
COCC1CN(C(=O)c2cc(C)n(C)n2)CC12CCNCC2 (configuration not stated)	inactive
CC(C)(C)c1ccc(N2C(=O)[C@@H]3C[C@@H](NC(=O)[C@@H](O)c4ccccc4)CCN3C2=O)cc1	35.5 µM (active)
CSCCNC(=O)c1coc(CN2CCN(C/C=C/c3ccccc3)CC2)n1	inactive
CCN1c2cc(C(=O)NCc3ccc(OC)cc3OC)ccc2C(=O)N2CCCCCC21 (configuration not stated)	inactive

Compound	Potency
O=C(NCc1ccccc1)NC1CCc2nn(CC3CC3)c(=O)n2CC1 (configuration not stated)	inactive
Cc1cccc(NC(=O)C2CC(=O)N(c3n[nH]c4ccccc34)C2)n1 (configuration not stated)	inactive
O=C(c1ccncc1)N1CCC(c2cc(-c3ccc(F)cc3)n[nH]2)CC1	inactive
CC(C)Oc1ccc(CNC(=O)C2Cn3cccc3C(=O)N2Cc2cccnc2)cc1 (configuration not stated)	inactive
O=C(Nc1cccc(Cl)c1)C1CCCN(c2nc3ncccc3o2)C1 (configuration not stated)	inactive
COc1nccc(N2CCC(CC(=O)NCc3ccc(F)cc3Cl)CC2)n1	inactive
O=C([C@@H]1C[C@H](F)CN1C(=O)c1ccccc1OC(F)(F)F)N1CCCCC1	inactive
O[C@H]1CC[C@@H](Cc2cc(-c3ccccc3)on2)O[C@@H]1CNCc1ccccc1	inactive
COCc1noc(-c2ccc(NCCN3CCNC3=O)nc2)n1	inactive
CC(C)NC(=O)N1CCC[C@@H](O)[C@H](NC(=O)c2ccc(OCC(N)=O)cc2)C1	inactive
CN1C(=O)CC(C(=O)O)C12CCN(CCc1ccccn1)CC2 (configuration not stated)	inactive
CN(Cc1ccccc1)Cc1cc(CC2(NCc3ccc(OC(F)(F)F)cc3)COC2)no1	inactive
CCC(C)(C)NC(=O)c1cccc2c1CCN2C(=O)Nc1ccc(C)cc1	1.78 µM (active)
O=C(Cc1cccc(Cl)c1)N1CCC([C@@H]2CNC[C@H]2CO)CC1	inactive
Cc1ccc(CNC(=O)c2ccc3c(c2)N(C)C2CCCCN2C3=O)cc1C (configuration not stated)	inactive
CN(C)C[C@@H]1CN(C)C[C@H]1NC(=O)c1ccnnc1	inactive
Cc1cccc(C(=O)N2C[C@@H](F)C[C@H]2C(=O)N2CCCCC2)c1	inactive
CNC(=O)[C@@H]1CN(C(=O)Cc2c[nH]c3ccccc23)C[C@H]1COC	inactive
CC(C)CNc1ccc2nnc(-c3ccccn3)n2n1	inactive
Cc1nc(-c2ccc(F)cc2)n(Cc2cccc(Cl)c2)c(=O)c1CCO	inactive
